Source: PubChem BioAssay (NCATS)
Inconclusive results are not listed. Calls of active or inactive are those of the source. The call rests on the fitted dose curve; in most records, active means well fitted inhibition curve with a large enough effect; inconclusive means small, poorly fitted or top-dose-only effect; inactive means flat fitted curve, though single readings scatter.

Tested on: CRL-7250
Assay: qHTS assay to identify novel small-molecules to repurpose for Merkel cell carcinoma treatment (AID 1296009); further: nearly all actives have a fitted effect of over 60% in size
Details: MCC and control cell lines, CellTiter-Glo viability, 72 h; series mostly up to 92 µM; activity change, negative = cytotoxicity: at the top concentration
Outline: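 Viability readout: ATP luminescence (CellTiter-Glo) after 72 hr drug exposure at 37 degree celsius. Dose-response format was 8 points for NPC and 11 points for MIPE; data normalized to in-plate controls.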

Compound | outcome
O=C(/C=C/c1ccc(O)cc1)OC[C@H]1O[C@H](O[C@@]2(CO)O[C@@H](CO)[C@H](O)[C@H]2O)[C@H](O)[C@@H](O)[C@@H]1O | inactive [at 17.4 µM]
O=C(Cc1ccc(-c2ccccc2)cc1)NC1CCC1 | inactive
C=CC1(C)CC(OC(=O)/C(C)=C\COC(C)=O)C(C(=C)C(=O)O)C(O)C1C(=C)CO (stereo unspecified) | inactive [at 17.4 µM]
CC(C)C(C(=O)N(C)C(C)C(N)=O)N(C)C(=O)C1CCCN1C(=O)/C=C/C=C/C(O)C(C)O (stereo unspecified) | inactive [at 17.4 µM]
COc1c2c(c(C)c3c1C(=O)OC3)OC1(C)CC(O)C34OC(OC)(CCC3(C)C1C2)OC4(C)CO (stereo unspecified) | inactive [at 17.4 µM]
C=C(C)C1CCC2(C(=O)O[C@@H]3O[C@H](CO[C@@H]4O[C@H](CO)[C@@H](O)[C@H](O)[C@H]4O)[C@@H](O)[C@H](O[C@@H]4O[C@@H](C)[C@H](O)[C@@H](O)[C@H]4O)[C@H]3O)CCC3(C(=O)O)C(CCC4C5(C)CCC(O)C(C)(C)C5CCC43C)C12 (stereo partly specified) | inactive [at 9.27 µM]
C=C1CC[C@@H]2[C@@](C)(CO[C@@H]3O[C@H](CO)[C@@H](O)[C@H](O)[C@H]3O)[C@H](O)CC[C@@]2(C)[C@@H]1CC/C(C)=C/CO[C@@H]1O[C@H](CO)[C@@H](O)[C@H](O)[C@H]1O | inactive [at 17.4 µM]
CC(=O)O[C@@H]1CC2C(/C=C(\C)C(=O)[C@@]3(O)C[C@@H](C)[C@H](OC(=O)c4ccccc4)C3/C=C/1C)C2(C)C (stereo partly specified) | inactive [at 17.4 µM]
C[C@@H]1CC[C@]2(C(=O)O[C@@H]3O[C@H](CO)[C@@H](O)[C@H](O)[C@H]3O)CC[C@]3(C)C(=CCC4[C@@]5(C)C[C@@H](O)[C@H](O)[C@@](C)(C(=O)O[C@H]6[C@H](O)C[C@@]7(C)C(CC[C@]8(C)C7CC=C7[C@H]9[C@](C(=O)O[C@@H]%10O[C@H](CO)[C@@H](O)[C@H](O)[C@H]%10O)(CC[C@@H](C)[C@@]9(C)O)CC[C@]78C)[C@@]6(CO)C(=O)O)C5CC[C@]43C)[C@@H]2[C@]1(C)O (stereo partly specified) | inactive [at 9.27 µM]
C=CC1(C)CC2CCC3C(C)(C(=O)O)CCCC3(C)C2=CC1=O (stereo unspecified) | inactive
COC(=O)c1c(CC=C(C)C)c(OC2OC(CO)C(O)C(O)C2O)c2ccccc2c1OC1OC(CO)C(O)C(O)C1O (stereo unspecified) | inactive [at 17.4 µM]
COC(=O)C(CC1(O)c2ccccc2N2C(=O)C(C)(C)N(O)C21)n1cnc2ccccc2c1=O (stereo unspecified) | inactive [at 17.4 µM]
COc1cc(/C=C/C(=O)O[C@H]2[C@H](OC(=O)/C=C/c3cc(OC)c(O)c(OC)c3)O[C@H](CO[C@@H]3O[C@H](CO)[C@@H](O)[C@H](O)[C@H]3O)[C@@H](O)[C@@H]2O)ccc1O | inactive [at 17.4 µM]
C=C1C(=O)OC2C1C(O)CC1(C)C(O)CCC(C=O)C21 (stereo unspecified) | inactive
COc1cc([C@@H]2Oc3c(OC)cc(CCCO)cc3[C@@H]2CO[C@@H]2O[C@H](CO)[C@@H](O)[C@H](O)[C@H]2O)ccc1O | inactive [at 17.4 µM]
C[C@]1(OC(=O)/C=C/c2ccccc2)C[C@H](O)[C@]2(O)C=CO[C@@H](O[C@@H]3O[C@H](CO)[C@@H](O)[C@H](O)[C@H]3O)C12 (stereo partly specified) | inactive [at 17.4 µM]

Compound | outcome
OC/C=C/C=C/[C@H]1Cc2cc(O)cc(O)c2O1 | inactive
COc1c(CCC(=O)O)cccc1O[C@@H]1O[C@H](CO)[C@@H](O)[C@H](O)[C@H]1O | inactive
C/C=C/CCC1Cc2cc(O)c(CCCC)c(O)c2C(=O)O1 (stereo unspecified) | inactive
O=C(O)c1cc(-c2c(-c3ccccc3)nn3ccccc23)n[nH]c1=O | inactive
C/C=C1\[C@H](O[C@@H]2O[C@H](CO)[C@@H](O)[C@H](O)[C@H]2O)OC=C(C(=O)OC)[C@H]1CC(=O)OC | inactive [at 17.4 µM]
CC(=O)OC1(C)CC(O)C2(O)C=COC(OC3OC(CO)C(O)C(O)C3O)C12 (stereo unspecified) | inactive [at 17.4 µM]
C[C@H]1CC[C@H]2[C@@H](C=C[C@@](C)(O)[C@]2(C)C(=O)CCO)C1 | inactive
CC(/C=C/C1(O)C(C)(C)CC(O)CC1(C)O)OC1OC(CO)C(O)C(O)C1O (stereo unspecified) | inactive [at 17.4 µM]
CC(C)C[C@H](CC(=O)NO)C(=O)N[C@H](C(=O)N[C@@H](C)C(=O)NCCN)C(C)(C)C | inactive [at 9.27 µM]
O=C(NCc1ccc(OC(F)(F)F)cc1)C1c2ccccc2C(=O)N1C1CCOCC1 (stereo unspecified) | inactive
CC(C)C(CO)Nc1nc(Nc2ccc(C(=O)O)c(Cl)c2)c2ncn(C(C)C)c2n1 (stereo unspecified) | inactive
COC1C=C(C)C(O)(CO)C2(C)CCCC(C)(C)C12 (stereo unspecified) | inactive
CC(O)C(C)n1ncn(-c2ccc(N3CCN(c4ccc(OCC5COC(Cn6cncn6)(c6ccc(Cl)cc6Cl)O5)cc4)CC3)cc2)c1=O (stereo unspecified) | inactive
N[C@@H](CCNCc1ccc(Cl)cc1)C(=O)N1CCCCC1 | inactive
CC1CCC2(CO)C(C(=O)O)=CCCC2C1(C)CCc1ccoc1 (stereo unspecified) | inactive
